Shown are actives, neighbours in structure and some others; about 2.3% of the full set was active somewhere.
PME-1 primary: PME-1 inhibitors via competitive probe labeling, primary screen, biochemical, fluorescence polarization, FP-Rh probe, HTS; Protein phosphatase methylesterase 1 (Homo sapiens), Q9Y570; actives 0.53% (n = 320,000); recombinant PME-1; inhibition, % at 5.9 µM;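 active means inhibition above the campaign mean of all compounds plus 3 SD, cut at about 26% in these data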;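 further: competitive labeling of PME-1 active site by serine hydrolase directed probe; 0% = PME-1 with DMSO and 100% = wells lacking PME-1 enzyme; inhibitors block probe labeling so polarization falls and inhibition rises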
GSTO1 inh: inhibitors of recombinant GSTO1, primary screen, counter-screen for RBBP9 inhibitor project, biochemical, fluorescence polarization; Glutathione S-transferase omega-1 (Homo sapiens), P78417; activity-based probe fluorescence polarization; inhibition, % at 5.96 µM; actives 1.1% (n = 300,000); AID 1974, 2009;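 active means inhibition above the campaign mean inhibition plus 3 SD, cut at about 35% in these data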;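 further: 0% = GSTO1-1 with DMSO and 100% = wells lacking GSTO1-1 enzyme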
PAD4 inh: human PAD4 inhibitors, primary screen, biochemical, fluorescence polarization, 1536-well format; Protein-arginine deiminase type-4 (Homo sapiens), Q9UM07; recombinant PAD4, RCA probe fluorescence polarization; inhibition, % at 6.36 µM; actives 0.41% (n = 330,000); AID 485272, 2010;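 active means percent inhibition above a cutoff equal to the mean of all tested compounds plus 3 SD, cut at about 15% in these data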;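 further: 0% = PAD4 with RCA probe and DMSO and 100% = probe without PAD4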
Target sequence (Q9UM07 whole entry, looked up): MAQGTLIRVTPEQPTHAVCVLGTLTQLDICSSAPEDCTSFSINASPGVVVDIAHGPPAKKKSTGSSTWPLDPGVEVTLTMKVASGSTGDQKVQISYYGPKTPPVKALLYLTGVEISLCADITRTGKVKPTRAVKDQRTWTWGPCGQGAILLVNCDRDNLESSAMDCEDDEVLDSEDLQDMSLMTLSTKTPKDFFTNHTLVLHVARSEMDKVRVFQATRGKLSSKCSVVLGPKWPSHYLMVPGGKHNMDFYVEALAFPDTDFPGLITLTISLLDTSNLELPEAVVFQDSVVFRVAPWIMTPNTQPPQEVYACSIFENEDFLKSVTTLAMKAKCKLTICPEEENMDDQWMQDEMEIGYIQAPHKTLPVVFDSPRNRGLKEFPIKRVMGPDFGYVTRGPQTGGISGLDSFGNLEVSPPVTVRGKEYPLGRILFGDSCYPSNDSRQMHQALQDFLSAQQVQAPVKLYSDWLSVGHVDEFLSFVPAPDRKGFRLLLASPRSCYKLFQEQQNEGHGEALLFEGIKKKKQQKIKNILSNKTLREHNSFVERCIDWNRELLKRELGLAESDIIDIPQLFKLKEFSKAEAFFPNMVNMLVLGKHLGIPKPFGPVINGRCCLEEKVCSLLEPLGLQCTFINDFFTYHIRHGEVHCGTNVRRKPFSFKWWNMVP
Fam108B inh: mouse Fam108B serine hydrolase inhibitors, primary screen, counter-screen for RBBP9 inhibitor project, biochemical, fluorescence polarization. actives 0.33% (n = 300,000). inhibition, % at 9.51 µM. recombinant Fam108B, FP-Rh probe fluorescence polarization;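 active means inhibition above the screen mean inhibition plus 3 SD, computed separately per campaign, cut at about 18% in these data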;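 further: inhibitors lower polarization as less probe binds the enzyme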
pPAFAH inh: pPAFAH enzyme inhibitors, primary screen, biochemical, fluorescence polarization, human. AID 463082, 2010. inhibition, % at 3.39 µM. actives 1.5% (n = 330,000). Platelet-activating factor acetylhydrolase (Homo sapiens), Q13093. recombinant pPAFAH, FP-rhodamine probe fluorescence polarization;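 active means inhibition above the mean inhibition across the screen plus 3 SD, cut at about 25% in these data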;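 further: inhibitors block binding of the rhodamine activity-based probe so polarization drops; 0% = enzyme with DMSO and 100% = wells lacking pPAFAH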
GSTO1 inh conf: GSTO1 inhibitor hit confirmation, counter-screen for RBBP9 inhibitor project, biochemical, fluorescence polarization, triplicate; actives 54% (n = 2,400); recombinant GSTO1, probe fluorescence polarization; inhibition, % at 5.96 µM; shares compounds with GSTO1 inh;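 active means inhibition above the primary screen's cutoff, its mean inhibition plus 3 SD, cut at about 35% in these data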;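 further: loss of polarization as inhibitors block binding of rhodamine sulfonate ester activity probe; 0% = GSTO1 with DMSO and 100% = wells lacking GSTO1 enzyme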
GSTO1 ABPP inh: inhibitors of purified human GSTO1, late-stage follow-up, biochemical, gel ABPP, SE-Rh probe, percent inhibition. shares compounds with GSTO1 inh. recombinant GSTO1, gel ABPP SE-Rh probe fluorescence. inhibition, % at 1 µM. actives 30% (n = 130). AID 463110, 2010;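 active means inhibition of the enzyme GSTO1 above about 75%, limit read from the data; inactive means inhibition below that limit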
pPAFAH confirm: pPAFAH (PLA2G7) enzyme inhibitors, confirmation, biochemical, fluorescence polarization, human; actives 72% (n = 2,300); shares compounds with pPAFAH inh; inhibition, % at 3.39 µM; AID 463230, 2010; recombinant pPAFAH, FP-Rh probe fluorescence polarization;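 active means mean inhibition of the triplicate above the hit cutoff set for the earlier primary screen, cut at about 25% in these data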;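 further: 0% = enzyme with DMSO and 100% = wells lacking pPAFAH enzyme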
PAD4 FP conf: human PAD4 inhibitors, confirmation, biochemical, fluorescence polarization | shares compounds with PAD4 inh | recombinant PAD4, RCA probe fluorescence polarization | inhibition, % at 6.36 µM | actives 28% (n = 1,200);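 active means mean inhibition across replicates above the hit cutoff set by the earlier primary screen, cut at about 15% in these data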;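 further: inhibitors block active-site labeling by the probe so polarization falls; 0% = PAD4 with probe and DMSO and 100% = probe without PAD4 enzyme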
* marks the source's active call; other numbers are inactive results; / = not tested or not shown.

SMILES	PME-1 primary	GSTO1 inh	PAD4 inh	Fam108B inh	pPAFAH inh	GSTO1 inh conf	PAD4 FP conf	others
CCN(C(=O)COC(=O)CNC(=O)c1ccccc1C)C1=CCCCC1	-8.7	/	0.5	/	-7.0	/	/
CCc1ccc(OCC(=O)N/N=C2\CC(=O)c3ccccc32)cc1	2.4	61.2*	24.6*	2.5	24.3	25.3	-7.6
Cc1ccc(-c2c(C)sc3nc[nH]c(=O)c23)cc1C	-2.9	3.1	4.1	-1.6	0.7	/	/
CC(=O)N1CCn2c3c(c(=O)c4cc(C)ccc42)CCC31 (stereo unspecified)	5.2	73.2*	46.1*	9.1	12.9	56.7*	-2.9
Cc1ccc(S(=O)(=O)Nc2cc(Cl)c(O)c3ncccc23)cc1	9.8	61.3*	36.3*	0.1	45.8*	5.4	6.9	pPAFAH confirm=36.9*
CCOc1ccc(NC(=O)CSc2ccc(-c3cccnc3)nn2)cc1	0.8	1.4	-0.4	-2.8	4.8	/	/
COc1ccc(O)c(C(=O)C2c3ccccc3C(=O)N2c2ccc(C)cc2)c1 (stereo unspecified)	-9.0	62.4*	-4.0	-7.3	39.9*	1.1	/	pPAFAH confirm=-1.1
O=C1C(Cl)=C(NCc2cccnc2)C(=O)c2ccccc21	4.7	76.8*	21.4*	8.6	2.1	57.0*	-6.7
COc1ccc(OC)c(NC(=O)Nc2ccc(O)c3ccccc23)c1	12.9	61.4*	23.2*	6.1	6.3	-7.0	1.0
O=C(c1ccccc1)n1nc(-c2ccccc2)nc1NCc1ccco1	-0.8	-0.7	-1.5	0.9	2.9	/	/
CCn1c(-c2ccccc2)c(C(=O)CCl)c2ccccc21	2.4	60.5*	21.0*	-0.1	3.5	76.0*	41.6*
C/C(=N\NC(=O)c1cc(O)ccc1O)c1cccc(NC(=O)c2cccc(Cl)c2)c1	12.9	55.9*	-8.8	10.5	38.2*	17.4	/	pPAFAH confirm=15.1
CC1C(=O)N2CCCc3cc(NC(=O)c4ccccc4Br)cc1c32 (stereo unspecified)	4.3	2.3	-1.4	-1.3	5.4	/	/
Oc1ccc(-c2nc(-c3ccc(O)c(O)c3)cs2)cc1	13.7	47.3*	0.7	-1.1	49.5*	5.5	/	pPAFAH confirm=37.9*
CC(N=Cc1cccc(O)c1O)c1ccccc1 (stereo unspecified)	17.9	77.0*	6.7	11.6	66.4*	53.7*	/	pPAFAH confirm=16.6
Oc1c(Br)cc(Br)cc1C=Nc1cccc2ncccc12	19.9	73.4*	37.4*	16.4	27.8*	6.1	-10.1
O=C(O)/C=C\C(=O)Nc1ccc(N2CCN(c3ccc(F)cc3)CC2)cc1	7.4	58.5*	23.7*	3.8	17.8	2.6	4.4
O=c1c2cc3c(nc2[nH]c(=S)n1-c1ccccc1)CCCC3	-4.5	0.5	2.6	0.1	0.9	/	/
O=c1cc(-c2ccc(F)cc2)[nH][nH]1	2.6	41.2*	59.5*	5.4	1.1	7.0	-3.0
COc1ccc(C(c2c(C)[nH]n(-c3ccccc3)c2=O)c2c(C)[nH]n(-c3ccccc3)c2=O)cc1OC	5.4	69.3*	68.9*	1.2	-5.7	22.3	-0.2
O=C(O)CSc1ncnc2scc(-c3ccccc3)c12	1.8	2.3	6.3	-0.3	2.0	/	/
NC1=NC(=O)/C(=C/c2cc(Br)c(O)c(Br)c2)S1	-6.5	41.0*	-28.4	5.6	48.3*	81.3*	/	pPAFAH confirm=42.2*
COc1ccccc1N=c1oc2cc(O)ccc2cc1C(N)=O	4.1	-1.3	-1.8	-0.6	22.0	/	/
O=C(Nc1ccccc1)Nc1ccc(O)c2ccccc12	16.2	47.0*	23.8*	10.6	14.1	37.9*	-10.9
CCN(CC)S(=O)(=O)c1ccc(C)c(NS(=O)(=O)c2cc(/C=C/C(=O)O)cc(OC)c2OC)c1	-9.1	39.0*	52.6*	1.3	-6.2	24.3	-10.4
SMILES	PME-1 primary	GSTO1 inh	PAD4 inh	Fam108B inh	pPAFAH inh	GSTO1 inh conf	PAD4 FP conf	others
Cc1nc(NS(=O)(=O)c2ccccc2)sc1NC(=O)Nc1ccccc1	0.1	8.2	5.6	5.9	10.0	/	/
CNC1=C(N(C(C)=O)c2ccc(Br)cc2)C(=O)c2ccccc2C1=O	19.2	72.6*	46.7*	10.2	-2.6	63.3*	16.1*
Cc1cc(C(=O)NC(C)C2CCCO2)no1 (stereo unspecified)	1.7	-12.4	-7.8	-2.6	-9.4	/	/
COc1ccc(NS(=O)(=O)c2ccc3oc(SC)nc3c2)cc1	-1.8	15.6	0.2	5.1	16.4	/	/
Oc1ccc(Nc2nc(-c3ccc4ccccc4c3)cs2)cc1	15.5	4.7	1.5	10.0	0.0	/	/
COc1ccc(C)cc1-n1c(C)cc(C=O)c1C	-13.0	3.5	-0.8	-2.4	0.1	/	/
N#C/C(=C\c1ccc(O)c(O)c1)C(=O)Nc1cccc2ncccc12	28.5*	56.1*	-11.7	13.4	52.1*	28.5	/	pPAFAH confirm=69.5*
O=C(CCl)N(c1ccc(Cl)cc1)c1c[nH]c2ccccc12	-11.3	71.6*	16.6*	-0.8	-1.4	82.2*	33.8*	GSTO1 ABPP inh=63.0
Cc1onc(-c2ccccc2Cl)c1C(=O)N1CCC(C)CC1	6.3	8.3	5.0	2.0	3.7	/	/
COc1ccccc1-c1nnc(-c2ccc(C)cc2)o1	-1.3	1.1	-2.4	-2.1	2.6	/	/
CCOc1ccc(S(=O)(=O)N2CCC(C(=O)OC(C)C(=O)NC3CCCCC3C)CC2)cc1 (stereo unspecified)	2.9	/	3.6	/	2.3	/	/
COc1ccccc1NC1=C(N2CCCCC2)C(=O)c2ccccc2C1=O	-6.7	73.5*	37.5*	7.0	-7.1	54.2*	1.6
O=C(OCCc1cc2ccccc2c(=O)o1)c1ccc(C(F)(F)F)cc1	-2.0	/	2.7	/	4.0	/	/
